A short description of assay [1]: ATG_NFI_CIS: Attagene CIS-FACTORIAL HepG2 Assay for human Nuclear Factor I (NFI) (AID 2282989). The following applies: HepG2 cis-regulatory reporter, NFI response element transcription; actives raise or lower the signal. The procedure, abridged:
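Multiplexed cis-reporter system in human HepG2 cells reports native TF activity as reporter mRNA induction 24 h post-dose. Fragments labelled with 6-FAM, HpaI-digested and resolved by capillary electrophoresis; activity fitted both directions versus DMSO.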

Assay [2] has as its target Myc proto-oncogene protein (Homo sapiens) (UniProt P01106). Briefly: ATG_Myc_CIS: Attagene CIS-FACTORIAL HepG2 Assay for human Myelocytomatosis (Myc) Proto-Oncogene Transcription Factor (AID 2282990). The following applies: HepG2, Attagene cis-reporter transcription factor activity; actives raise or lower the signal. The procedure, abridged:
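Cells of the HepG2 human liver line bear multiple cis-driven reporter transcription units. Reporter mRNA after 24 h exposure is reverse-transcribed, amplified, labelled and resolved by capillary electrophoresis, with gain- or loss-of-signal fitting relative to DMSO.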

The nature of assay [3]: ATG_NF_kB_CIS: Attagene CIS-FACTORIAL HepG2 Assay for human Nuclear Factor Kappa B (NF-kB) (AID 2282991). The following applies: HepG2 Attagene cis-factorial NF-kB reporter mRNA; actives raise or lower the signal. The procedure, abridged: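 HepG2, transient multi-reporter transfection, cis promoter elements (endogenous TFs). 24 h exposure. Total RNA → RT → PCR → 6-FAM label → HpaI → CE. Gain/loss vs DMSO.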

Assay [4] is described as follows: ATG_NRF2_ARE_CIS: Attagene CIS-FACTORIAL HepG2 Assay for human Nuclear Factor Erythroid 2 Related Factor 2 (NFR2) response to Antioxidant Response Elements (ARE) (AID 2282992). The following applies: HepG2 Attagene ARE/NRF2 reporter, transcription factor activity; actives raise or lower the signal. A digest of the protocol:
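Endogenous transcription factor activity read out as reporter transcript levels (RT-PCR plus capillary electrophoresis, fluorescence) in transiently transfected HepG2 cells. Measured at 24 h after dosing; gain or loss of signal fitted versus DMSO.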

The nature of assay [5]: ATG_Oct_MLP_CIS: Attagene CIS-FACTORIAL HepG2 Assay for human Octamer-Binding Transcription Factor (Oct) (AID 2282993). The following applies: HepG2 Attagene cis-factorial Oct reporter, mRNA; actives raise or lower the signal. The procedure, abridged:
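After 24 h compound exposure, transfected HepG2 cells were lysed for total RNA; reporter-specific cDNA was PCR-amplified, fluorescently labelled and sized by capillary electrophoresis. Bidirectional curve fitting used DMSO as baseline.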

The target of assay [6] is human Peroxisome Proliferator-activated Receptor alpha (PPARa), PPARA (gene 5465) (UniProt Q07869). The assay can be described thus: ATG_PPARa_TRANS: Attagene TRANS-FACTORIAL HepG2 Assay for human Peroxisome Proliferator-activated Receptor alpha (PPARa) (AID 2283001; active = hit-call score of the fitted dose curve at least 0.9, where 1 is the maximum). The procedure, abridged: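 Transfected HepG2 cells treated with test chemical for 24 h. RNA isolated, reverse-transcribed with oligo(dT), PCR-amplified, FAM-labelled and HpaI-digested. Fragments sized by capillary electrophoresis; gain-of-signal fit relative to DMSO.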
Sequence of human Peroxisome Proliferator-activated Receptor alpha (PPARa), PPARA (gene 5465) (Q07869 whole entry, looked up, the tested form may be a part): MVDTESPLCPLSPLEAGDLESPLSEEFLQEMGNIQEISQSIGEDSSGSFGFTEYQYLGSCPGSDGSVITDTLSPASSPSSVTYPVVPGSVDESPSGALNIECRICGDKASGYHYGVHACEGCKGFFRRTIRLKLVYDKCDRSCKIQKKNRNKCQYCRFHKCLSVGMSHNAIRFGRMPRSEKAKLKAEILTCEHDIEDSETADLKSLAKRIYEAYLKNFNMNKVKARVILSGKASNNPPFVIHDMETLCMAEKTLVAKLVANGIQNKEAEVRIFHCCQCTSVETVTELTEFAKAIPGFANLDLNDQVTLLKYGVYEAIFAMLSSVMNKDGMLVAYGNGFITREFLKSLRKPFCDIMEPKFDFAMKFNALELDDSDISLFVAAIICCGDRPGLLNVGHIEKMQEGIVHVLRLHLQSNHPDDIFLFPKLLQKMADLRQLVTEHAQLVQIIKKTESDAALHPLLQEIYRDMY

The target of assay [7] is human Peroxisome Proliferator-activated Receptor delta (PPARd), PPARD (gene 5467) (UniProt Q03181). The assay can be described thus: ATG_PPARd_TRANS: Attagene TRANS-FACTORIAL HepG2 Assay for human Peroxisome Proliferator-activated Receptor delta (PPARd) (AID 2283002; active = hit-call score of the fitted dose curve at least 0.9, where 1 is the maximum). The procedure, abridged:
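Cell-based TRANS reporter: HepG2, transient MRTU transfection, 24 h exposure. Readout = reporter mRNA (RT-PCR/CE, 6-FAM). Gain-of-signal fit vs DMSO control.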

Assay [8] deals with Peroxisome proliferator-activated receptor gamma (Homo sapiens) (UniProt P37231). Briefly: ATG_PPARg_TRANS: Attagene TRANS-FACTORIAL HepG2 Assay for human Peroxisome Proliferator-activated Receptor-gamma (PPARg) (AID 2283007; active = hit-call score of the fitted dose curve at least 0.9, where 1 is the maximum). The procedure, abridged:
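Multiplexed reporter transcription units in HepG2, 24 h dosing, reporter transcripts quantified by fluorescent RT-PCR and capillary electrophoresis. Increase over DMSO scored.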

Assay [9] concerns the target human RAR-related Orphan Receptor gamma (RORg), RORC (gene 6097) (UniProt P51449). Briefly: ATG_RORg_TRANS: Attagene TRANS-FACTORIAL HepG2 Assay for human RAR-related Orphan Receptor gamma (RORg) (AID 2283011; active = hit-call score of the fitted dose curve at least 0.9, where 1 is the maximum). A digest of the protocol:
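Chimeric RORg-Gal4 transactivation in transfected HepG2; 24 h exposure; RT-PCR/capillary electrophoresis readout of reporter mRNA, DMSO baseline.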

Assay [10] addresses Cellular tumor antigen p53 (Homo sapiens) (UniProt P04637). The assay can be described thus: ATG_p53_CIS: Attagene CIS-FACTORIAL HepG2 Assay for human p53 Transcription Factor (AID 2282994). The following applies: HepG2 p53 cis-element reporter, Attagene mRNA; actives raise or lower the signal. The procedure, abridged:
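Endogenous p53 activity read in transiently transfected HepG2 from a cis-element-driven reporter transcript after 24 h exposure. RNA reverse-transcribed, PCR-amplified, fluorescently labelled and sized by capillary electrophoresis; gain or loss fitted against DMSO baseline.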

The target in assay [11] is human RAR-related Orphan Receptor beta (RORb), RORB (gene 6096) (UniProt Q92753). Briefly: ATG_RORb_TRANS: Attagene TRANS-FACTORIAL HepG2 Assay for human RAR-related Orphan Receptor beta (RORb) (AID 2283010; active = hit-call score of the fitted dose curve at least 0.9, where 1 is the maximum). A digest of the protocol: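 Multiplexed transcription-factor reporter assay: HepG2 cells transiently carrying NR-Gal4/GAL4-UAS constructs, 24 h treatment, mRNA quantified by RT-PCR plus capillary electrophoresis fluorescence; activity scored as induction over DMSO.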
Sequence of human RAR-related Orphan Receptor beta (RORb), RORB (gene 6096) (Q92753 whole entry, looked up, the tested form may be a part): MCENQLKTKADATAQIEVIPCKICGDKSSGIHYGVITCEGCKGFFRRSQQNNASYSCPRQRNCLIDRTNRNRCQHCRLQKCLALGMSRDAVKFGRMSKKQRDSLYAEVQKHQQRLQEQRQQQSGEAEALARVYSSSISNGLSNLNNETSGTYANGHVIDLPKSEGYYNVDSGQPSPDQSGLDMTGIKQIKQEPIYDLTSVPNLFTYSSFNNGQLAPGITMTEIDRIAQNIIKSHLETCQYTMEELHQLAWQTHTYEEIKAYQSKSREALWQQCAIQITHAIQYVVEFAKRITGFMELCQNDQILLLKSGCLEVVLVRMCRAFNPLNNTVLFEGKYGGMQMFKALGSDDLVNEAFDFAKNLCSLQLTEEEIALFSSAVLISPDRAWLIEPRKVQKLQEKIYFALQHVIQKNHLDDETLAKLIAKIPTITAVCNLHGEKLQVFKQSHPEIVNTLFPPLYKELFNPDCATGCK

Assay [12] deals with Retinoic acid receptor alpha (Homo sapiens) (UniProt P10276). The assay can be described thus: ATG_RARa_TRANS: Attagene TRANS-FACTORIAL HepG2 Assay for human Retinoic Acid Receptor alpha (RARa) (AID 2283005; active = hit-call score of the fitted dose curve at least 0.9, where 1 is the maximum). The procedure, abridged: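 Reporter transcripts, measured by RT-PCR with fluorescent labeling and capillary electrophoresis after 24 h dosing, reflect activity of an exogenous human RARa–GAL4 fusion in transiently transfected HepG2. Fitted for increase relative to DMSO.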
Sequence of Retinoic acid receptor alpha (Homo sapiens) (P10276 whole entry, looked up, the tested form may be a part): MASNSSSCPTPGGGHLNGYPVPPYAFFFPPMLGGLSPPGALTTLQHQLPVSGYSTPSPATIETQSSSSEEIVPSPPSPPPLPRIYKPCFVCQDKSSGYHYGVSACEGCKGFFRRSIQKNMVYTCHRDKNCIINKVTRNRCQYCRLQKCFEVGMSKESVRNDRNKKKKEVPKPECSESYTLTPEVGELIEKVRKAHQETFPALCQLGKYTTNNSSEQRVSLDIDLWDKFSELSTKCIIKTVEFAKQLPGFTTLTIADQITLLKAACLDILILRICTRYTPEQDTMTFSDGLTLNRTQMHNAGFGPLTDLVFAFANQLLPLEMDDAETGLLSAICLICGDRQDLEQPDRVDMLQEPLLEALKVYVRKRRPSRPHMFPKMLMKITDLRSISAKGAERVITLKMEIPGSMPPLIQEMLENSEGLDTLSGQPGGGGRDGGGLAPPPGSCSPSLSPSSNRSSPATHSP

Assay [13] has as its target human Retinoic Acid Receptor gamma (RARg), RARG (gene 5916) (UniProt P13631). The assay can be described thus: ATG_RARg_TRANS: Attagene TRANS-FACTORIAL HepG2 Assay for human Retinoic Acid Receptor gamma (RARg) (AID 2283009; active = hit-call score of the fitted dose curve at least 0.9, where 1 is the maximum). A digest of the protocol:
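Gain-of-signal relative to DMSO is reported from fluorescent capillary electrophoresis of RT-PCR reporter products. These came from HepG2 cells expressing transfected RARg-GAL4 chimeras with UAS reporters, harvested 24 h after dosing.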

Assay [14] has as its target Nuclear receptor subfamily 1 group I member 2 (Homo sapiens) (UniProt O75469). Briefly: ATG_PXR_TRANS: Attagene TRANS-FACTORIAL HepG2 Assay for human Pregnane X Receptor (PXR) (AID 2283008; active = hit-call score of the fitted dose curve at least 0.9, where 1 is the maximum). A digest of the protocol: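 Transactivation by exogenous PXR–GAL4 fusion measured as reporter transcript induction after 24 h compound treatment of transfected human HepG2 cells. Read-out via RT-PCR and capillary electrophoresis of labelled fragments, fitted upward relative to DMSO.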

The nature of assay [15]: BSK_3C_uPAR: BioMAP Diversity Plus: 3C Assay for Urokinase-type plasminogen activator receptor (uPAR) Biomarker Activity (AID 2282998). The following applies: BioMAP 3C HUVEC, uPAR biomarker ELISA; actives raise or lower the signal. The procedure, abridged: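 Values derive from bidirectional curve fitting relative to DMSO, which served as baseline of activity. uPAR was measured by ELISA in human umbilical vein endothelial primary cultures 24 h after compound addition.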
For orientation: An ELISA detects its analyte on a solid surface through an enzyme-linked reagent.

Assay [16] in a line: BSK_3C_VCAM1: BioMAP Diversity Plus: 3C Assay for Vascular cell adhesion molecule 1 (VCAM1) Biomarker Activity (AID 2282999). The following applies: BioMAP 3C HUVEC, VCAM1 ELISA, cytokine-stimulated; actives raise or lower the signal. The procedure, abridged: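 Activity fitted in both directions relative to DMSO, with ELISA measurement of the surface marker on primary HUVEC (3C) at 24 h post-treatment; parallel SRB staining (0.1% SRB, TCA-fixed, 560 nm) flagged overt cytotoxicity.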

Assay [17] can be described thus: BSK_4H_Eotaxin3: BioMAP Diversity Plus: 4H Assay for Eotaxin 3 Biomarker Activity (AID 2283000).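 Also: CCL26 protein level quantified by ELISA in parallel with SRB cytotoxicity check.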 The following applies: primary human endothelial cells (HUVEC); actives raise or lower the signal. The procedure, abridged: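 ELISA quantitation of CCL26 (Eotaxin-3) protein from chemically dosed human vascular endothelial cells at 24 h; increases and decreases both scored relative to DMSO-treated baseline.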

Read-out in assay [18]: Intercellular Adhesion Molecule 1 (ICAM1), ICAM1 (gene 3383)
The assay can be described thus: BSK_3C_ICAM1: BioMAP Diversity Plus: 3C Assay for Intercellular Adhesion Molecule 1 (ICAM1) Biomarker Activity (AID 2283003). The following applies: primary human endothelial cells (HUVEC); actives raise or lower the signal. A digest of the protocol:
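Using DMSO as baseline, bidirectional curve fitting was applied to ICAM-1 ELISA signals from HUVEC in the 3C system, measured 24 h after compound addition.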

SMILES strings stand for the structures. Inconclusive results are not listed. Active and inactive are the calls of the source. The calls were made as follows, unless noted: active = hit-call score of the fitted dose curve at least 0.9, where 1 is the maximum; inactive = score below 0.9.

Sequence of human Retinoic Acid Receptor gamma (RARg), RARG (gene 5916) (P13631 whole entry, looked up, the tested form may be a part): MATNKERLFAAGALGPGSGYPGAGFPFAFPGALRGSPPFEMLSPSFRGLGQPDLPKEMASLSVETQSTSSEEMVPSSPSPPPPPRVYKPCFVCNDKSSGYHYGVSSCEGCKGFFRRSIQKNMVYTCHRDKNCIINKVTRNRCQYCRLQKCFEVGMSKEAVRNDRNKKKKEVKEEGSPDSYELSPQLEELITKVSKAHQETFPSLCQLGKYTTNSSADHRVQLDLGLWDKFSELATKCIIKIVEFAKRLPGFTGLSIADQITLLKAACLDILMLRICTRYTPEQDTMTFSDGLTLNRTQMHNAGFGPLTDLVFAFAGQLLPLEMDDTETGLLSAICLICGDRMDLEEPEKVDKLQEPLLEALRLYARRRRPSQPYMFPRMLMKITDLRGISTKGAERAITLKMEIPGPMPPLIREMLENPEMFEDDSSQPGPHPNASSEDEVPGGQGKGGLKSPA
Sequence of human RAR-related Orphan Receptor gamma (RORg), RORC (gene 6097) (P51449 whole entry, looked up, the tested form may be a part): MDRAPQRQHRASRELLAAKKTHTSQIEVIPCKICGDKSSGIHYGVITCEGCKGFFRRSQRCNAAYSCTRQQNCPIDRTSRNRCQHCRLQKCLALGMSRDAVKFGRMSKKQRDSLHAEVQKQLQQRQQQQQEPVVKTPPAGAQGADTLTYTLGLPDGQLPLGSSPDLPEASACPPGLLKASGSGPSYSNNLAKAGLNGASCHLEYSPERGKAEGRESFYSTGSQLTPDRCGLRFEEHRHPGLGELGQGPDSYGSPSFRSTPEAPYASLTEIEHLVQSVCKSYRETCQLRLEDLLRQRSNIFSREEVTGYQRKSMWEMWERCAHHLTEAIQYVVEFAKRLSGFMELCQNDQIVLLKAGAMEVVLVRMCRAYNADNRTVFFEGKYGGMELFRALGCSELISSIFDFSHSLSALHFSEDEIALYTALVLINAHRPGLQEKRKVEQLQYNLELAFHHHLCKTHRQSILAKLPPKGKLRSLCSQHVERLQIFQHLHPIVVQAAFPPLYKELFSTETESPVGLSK
Sequence of Myc proto-oncogene protein (Homo sapiens) (P01106 whole entry, looked up): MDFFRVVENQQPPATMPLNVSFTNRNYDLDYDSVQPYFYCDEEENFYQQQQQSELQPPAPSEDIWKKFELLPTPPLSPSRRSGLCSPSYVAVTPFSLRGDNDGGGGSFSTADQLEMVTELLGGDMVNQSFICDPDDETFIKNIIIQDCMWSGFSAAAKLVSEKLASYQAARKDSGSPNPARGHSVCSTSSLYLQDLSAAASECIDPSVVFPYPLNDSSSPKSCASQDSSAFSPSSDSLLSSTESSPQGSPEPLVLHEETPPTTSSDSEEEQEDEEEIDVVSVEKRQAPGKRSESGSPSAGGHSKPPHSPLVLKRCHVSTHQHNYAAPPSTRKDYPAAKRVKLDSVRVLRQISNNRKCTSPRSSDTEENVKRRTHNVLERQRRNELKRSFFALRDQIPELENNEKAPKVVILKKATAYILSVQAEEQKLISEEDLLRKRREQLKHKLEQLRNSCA
Sequence of Peroxisome proliferator-activated receptor gamma (Homo sapiens) (P37231 whole entry, looked up): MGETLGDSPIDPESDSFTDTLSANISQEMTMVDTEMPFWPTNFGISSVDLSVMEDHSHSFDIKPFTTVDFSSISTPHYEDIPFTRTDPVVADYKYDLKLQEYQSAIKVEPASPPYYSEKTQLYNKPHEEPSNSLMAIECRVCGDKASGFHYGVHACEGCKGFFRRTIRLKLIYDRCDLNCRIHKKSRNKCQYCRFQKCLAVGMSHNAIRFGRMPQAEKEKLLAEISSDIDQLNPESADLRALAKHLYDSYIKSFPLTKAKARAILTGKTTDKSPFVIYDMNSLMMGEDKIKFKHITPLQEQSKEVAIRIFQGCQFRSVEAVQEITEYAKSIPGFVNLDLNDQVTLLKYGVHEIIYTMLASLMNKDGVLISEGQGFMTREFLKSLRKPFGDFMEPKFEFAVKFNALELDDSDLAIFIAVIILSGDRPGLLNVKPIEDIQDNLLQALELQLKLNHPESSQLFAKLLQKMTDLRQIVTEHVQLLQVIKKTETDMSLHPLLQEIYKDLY
Sequence of Cellular tumor antigen p53 (Homo sapiens) (P04637 whole entry, looked up): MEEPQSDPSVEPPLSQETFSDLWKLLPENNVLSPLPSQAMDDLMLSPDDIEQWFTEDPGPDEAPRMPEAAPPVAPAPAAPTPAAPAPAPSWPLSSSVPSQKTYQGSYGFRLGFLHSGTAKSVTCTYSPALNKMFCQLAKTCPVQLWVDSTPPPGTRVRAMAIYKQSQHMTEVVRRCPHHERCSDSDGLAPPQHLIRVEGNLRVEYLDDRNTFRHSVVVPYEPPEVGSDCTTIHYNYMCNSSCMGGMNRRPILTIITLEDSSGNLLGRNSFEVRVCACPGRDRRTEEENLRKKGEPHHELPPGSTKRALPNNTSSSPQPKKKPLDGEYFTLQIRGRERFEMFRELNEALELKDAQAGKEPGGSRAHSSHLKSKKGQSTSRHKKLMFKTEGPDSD
Sequence of Nuclear receptor subfamily 1 group I member 2 (Homo sapiens) (O75469 whole entry, looked up, the tested form may be a part): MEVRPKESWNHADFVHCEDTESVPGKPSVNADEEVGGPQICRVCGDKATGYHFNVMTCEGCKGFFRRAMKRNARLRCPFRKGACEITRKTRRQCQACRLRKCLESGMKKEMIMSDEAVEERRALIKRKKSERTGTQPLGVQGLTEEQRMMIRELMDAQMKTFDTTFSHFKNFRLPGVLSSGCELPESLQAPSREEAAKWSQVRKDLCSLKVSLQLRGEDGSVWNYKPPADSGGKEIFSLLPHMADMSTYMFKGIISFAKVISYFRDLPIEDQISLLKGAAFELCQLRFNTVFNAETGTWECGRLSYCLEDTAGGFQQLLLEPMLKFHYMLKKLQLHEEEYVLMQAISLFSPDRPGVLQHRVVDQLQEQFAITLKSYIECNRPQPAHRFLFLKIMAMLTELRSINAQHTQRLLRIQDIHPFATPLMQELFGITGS
Sequence of human Peroxisome Proliferator-activated Receptor delta (PPARd), PPARD (gene 5467) (Q03181 whole entry, looked up): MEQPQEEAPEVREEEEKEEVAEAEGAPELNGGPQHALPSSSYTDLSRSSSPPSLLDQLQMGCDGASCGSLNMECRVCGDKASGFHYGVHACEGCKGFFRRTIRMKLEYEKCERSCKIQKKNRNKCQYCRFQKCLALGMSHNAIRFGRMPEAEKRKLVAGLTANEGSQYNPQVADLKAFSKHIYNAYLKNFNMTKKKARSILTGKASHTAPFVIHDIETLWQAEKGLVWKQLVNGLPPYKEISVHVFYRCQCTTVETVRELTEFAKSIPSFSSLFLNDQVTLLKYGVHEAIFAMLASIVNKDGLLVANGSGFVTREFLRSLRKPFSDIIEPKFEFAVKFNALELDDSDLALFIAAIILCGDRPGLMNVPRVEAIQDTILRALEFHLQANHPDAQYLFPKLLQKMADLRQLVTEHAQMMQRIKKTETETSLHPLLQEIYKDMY

With `CCCCCCCCCCCCCCCC(=O)OC[C@H](O)[C@H]1OC(=O)C(O)=C1O`, the result in assay [1], in assay [2], in assay [3], in assay [5], in assay [6] and in assay [7] was inactive. For the same compound, the call in assay [8] and in assay [9] was inactive. In addition, the AC50 in assay [4] is 66.8 µM (active).

Consider `CCCC1CCC(=O)O1` (stereo not given), for which the call in [1], in [2], in [3], in assay [4], in assay [5] and in assay [10] was inactive. Besides, the compound was classed as inactive in [7] and in assay [11].

As for `CCCCCCOC(=O)CCCCC`, the outcome in [1], in assay [2], in assay [3], in [4], in assay [5] and in assay [10] was inactive. Besides, the result in assay [12], in [8], in [13] and in assay [11] was inactive.

With `Nc1cc(Cl)c(O)c(Cl)c1`, the outcome in [1], in [6], in assay [7], in assay [14], in [11] and in assay [9] was inactive. In addition, the concentration at half-maximal activity (AC50) was 100 µM (active) in assay [2]; 46.8 µM (active) in [3]; 26.5 µM (active) in assay [4]; 100 µM (active) in [5]; 30 µM (active) in [8].

On to `COc1cccc(OC)c1`, for which the compound was called inactive in [1], in assay [2], in assay [3], in assay [4], in assay [5] and in assay [10]. The outcome in assay [7] and in assay [9] was inactive.

Consider `CC(C)(C)NC(N)=O`, for which the result in [1], in assay [2], in assay [3], in assay [4], in assay [5] and in assay [10] was inactive. The compound was called inactive in [7] and in assay [14].

With `CC1(C)C(=O)N(Br)C(=O)N1Cl`, the outcome in assay [1], in assay [2], in assay [3], in [5], in assay [6] and in assay [7] was inactive. Further, the compound was called inactive in [12] and in [8]. Further, in [4], the half-maximal activity concentration (AC50) is 100 µM (active).

Regarding `FC1(F)C(F)(F)C(F)(F)C2(F)C(F)(C1(F)F)C(F)(F)C(F)(F)C1(F)C(F)(F)C(F)(F)C(F)(F)C(F)(F)C12F` (stereo not given), the result in assay [1], in assay [2], in assay [3], in assay [4], in assay [5] and in assay [10] was inactive. Further, the compound was called inactive in [7] and in assay [14].

On to `O=c1[nH]c(=O)n([C@H]2CCCO2)cc1F`, for which the compound was called inactive in assay [1], in assay [2], in assay [3], in assay [4], in [5] and in assay [10]. In [8], the outcome was inactive.

On to `CC(=O)C(C)=O`, for which the outcome in assay [1], in [2], in assay [3], in assay [5], in assay [10] and in assay [7] was inactive. For the same compound, the outcome in assay [14] was inactive. Besides, in [4], the AC50 is 37.4 µM (active).

`ClCCCl`: the outcome in [1], in [2], in assay [3], in [4], in assay [5] and in assay [10] was inactive. The compound was called inactive in [7], in assay [8], in assay [14], in [11] and in assay [9].

In the case of `O=P(c1ccccc1)(c1ccccc1)c1ccccc1`, the result in [1], in assay [2], in assay [3], in assay [4], in assay [5] and in [15] was inactive. Besides, the outcome in [16], in assay [17], in assay [18], in assay [8] and in assay [9] was inactive. Besides, in [14], the AC50 is 0.325 µM (active).

As to `CC(CCO)CCc1ccccc1` (stereo not given), the compound was called inactive in assay [1], in assay [2], in assay [3], in assay [4], in assay [5] and in assay [6]. Further, the compound was called inactive in assay [7] and in [8]. The AC50 in assay [14] is 48.2 µM (active).

On to `NC(=O)Nc1ccc(Cl)cc1`, for which the outcome in assay [1], in [2], in assay [3], in assay [4], in [5] and in assay [6] was inactive. The call in assay [7], in assay [8] and in assay [11] was inactive.

In the case of `COC(C)CCO` (stereo not given), the compound was called inactive in [1], in assay [2], in assay [3], in assay [12], in assay [8] and in assay [13]. Besides, the compound was classed as inactive in assay [9]. The values for the AC50 in [4], in assay [5] and in assay [10] were 63.3 µM (active), 151 µM (active) and 162 µM (active), respectively.

In the case of `CCCCNC(=O)NS(=O)(=O)c1ccc(N)cc1`, the call in assay [1], in [2], in assay [3], in [4], in assay [5] and in assay [10] was inactive. The compound was called inactive in [12] and in [13].

By AC50 is commonly meant the concentration giving half of the maximal activity seen.
